The values below come from PubChem BioAssay (Tox21).

SMILES strings stand for the structures. Unmarked numbers belong to inactive results. Results filed as inconclusive are left out. Some compounds were tested as several samples or in several runs, with calls that do not always agree. Activity calls are given as the source filed them. Unless noted, calls come from the whole dose curve; as a rule, active = well fitted curve in the direction sought with a large enough effect in the repeat runs; inconclusive = weak or mixed curves; inactive = no such curve, though single readings can be large; an effect the other way counts as inactive or inconclusive.

In test [1] the target is Acetylcholinesterase (Homo sapiens) (UniProt P22303). The test can be described thus: Acetylcholinesterase (AChE) small molecule antagonists: colormetric cell-based qHTS assay (AID 1347395; calls by dose curve; note: nearly all actives have a fitted effect of over 30% in size; note: potency is the fitted concentration of half-maximal effect). Put shortly:
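In this cell-based qHTS, attached SH-SY5Y cells were treated with test chemicals for 30 min, after which acetylthiocholine hydrolysis was followed by DTNB colour development over 90 min at 37 C.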

The target is the same in test [2]. In words: Acetylcholinesterase (AChE) small molecule antagonists: enzyme-based qHTS assay (AID 1347397; calls by dose curve; note: nearly all actives have a fitted effect of over 55% in size). Particulars: Potency: AChE enzyme activity inhibition; outcome: AChE enzyme activity inhibition. In outline: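 Colorimetric DTNB readout of acetylthiocholine hydrolysis, 10 min at room temperature, after 30 min room-temperature exposure of 50 mU/mL recombinant human enzyme to compound; DMSO vehicle control.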
A general note: Quantitative high-throughput screening tests each substance at several concentrations.

Test [3] shares this target. In words: Acetylcholinesterase (AChE) small molecule antagonists: fluorescence cell-based qHTS assay (AID 1347398; calls by dose curve; note: nearly all actives have a fitted effect of over 50% in size). Particulars: Potency: AChE activity; outcome: AChE activity. In outline: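 Cellular AChE activity read as thiocholine from acetylthiocholine hydrolysis, detected by Thiolite Green fluorescence at 490/520 nm after 40 min at room temperature. Compounds were pre-incubated 30 min at 37 C on adherent SH-SY5Y cells.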

A short description of test [4]: qHTS assay for small molecules that induce genotoxicity in human embryonic kidney cells expressing luciferase-tagged ATAD5 (AID 651632). Note: nearly all actives have a fitted effect of over 15% in size. In outline: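 Cells were seeded at 2,000 per well, dosed with compound, and incubated 16 hr at 37C in 5% CO2. Luciferase activity was then quantified after a 30 min room-temperature incubation with Amplite.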
A short description of test [5]: qHTS assay for small molecules that induce genotoxicity in human embryonic kidney cells expressing luciferase-tagged ATAD5 - cell viability (AID 651634; calls by dose curve; note: nearly all actives have a fitted effect of over 25% in size; note: potency is the fitted concentration of half-maximal effect). Put shortly:
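Cells (HEK293T, luciferase-tagged ATAD5) are seeded at 2,000 per well, dosed with compound or DMSO vehicle, and incubated 15.5 hr at 37C and 5% CO2. CellTiter-Fluor is added for 30 min before fluorescence is measured.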

Test [6] in a line: qHTS assay for small molecule disruptors of the mitochondrial membrane potential - cell viability (AID 720634; calls by dose curve; note: nearly all actives have a fitted effect of over 20% in size; note: potency is the fitted concentration of half-maximal effect). Put shortly:
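Cytotoxicity was measured by ATP quantitation in HepG2 wells that had first been treated with compound for 1 hr and stained with m-MPI dye; CellTiter-Glo incubation was 30 min at room temperature.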

Test [7] in a line: qHTS assay to test for compound auto fluorescence at 590 nm (red) in HepG2 cells (AID 720674). Put shortly: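 Red autofluorescence (Ex/Em 540/590 nm, Rose Bengal sodium equivalents) was measured in HepG2 cells, 2,000 per well in MEM plus 10% FBS, plated overnight at 37 C. Readings were taken 1 hr after adding 23 nL compound or DMSO, at 37 C and 5% CO2.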
Test [8] is described as follows: qHTS assay to test for compound auto fluorescence at 460 nm (blue) in HEK293 cells (AID 720678). In outline: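 Blue-channel (Ex/Em 405/460 nm) intensity measured in HEK293 cultures after overnight compound exposure at 37C; signal expressed relative to triamterene. Cells plated 2,000 per well in 10% dialyzed FBS medium and allowed 4-5 hr to attach.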
Test [9] is described as follows: qHTS assay to test for compound auto fluorescence at 535 nm (green) in HEK293 cells (AID 720680).
The nature of test [10]: qHTS assay to test for compound auto fluorescence at 460 nm (blue) in HEK293 cell free culture (AID 720681). In outline: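 Blue fluorescence (Ex 405/Em 460 nm, triamterene-equivalent) was read immediately after pin transfer of compound or DMSO into medium (DMEM, 10% FBS) without cells.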
Test [11] can be described thus: qHTS assay to test for compound auto fluorescence at 535 nm (green) in HEK293 cell free culture (AID 720682). In outline:
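Measurement is a direct plate read of green fluorescence (485 nm in, 535 nm out) after compound addition to serum-supplemented DMEM lacking cells, with fluorescein used to express intensities.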

A short description of test [12]: qHTS assay to test for compound auto fluorescence at 590 nm (red) in HEK293 cell free culture (AID 720683). Put shortly: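 Red-channel autofluorescence of compounds in culture medium (DMEM, 10% FBS), no cells, measured at 540/590 nm. Rose Bengal sodium is the reference fluorophore for equivalence.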
A short description of test [13]: qHTS assay to test for compound auto fluorescence at 590 nm (red) in HepG2 cell free culture (AID 720684). In outline:
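Cell-free; medium MEM + 10% FBS; compound or DMSO added by pintool; read Ex 540/Em 590 nm; Rose Bengal sodium as red reference fluorophore.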

Test [14] can be described thus: qHTS assay to test for compound auto fluorescence at 460 nm (blue) in HepG2 cell free culture (AID 720685). Put shortly:
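Cell-free plates of MEM plus 10% FBS received 23 nL compound or DMSO vehicle; blue-channel (405/460 nm) intensity scored against triamterene as reference fluorophore.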

Test [15] can be described thus: qHTS assay to test for compound auto fluorescence at 460 nm (blue) in HepG2 cells (AID 720687). Put shortly:
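Blue-channel autofluorescence (Ex/Em 405/460 nm, triamterene-equivalent) was measured after 1 hr compound exposure at 37 C, 5% CO2. Cells were HepG2, plated overnight at 37 C in MEM plus 10% FBS.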

Test [16] is described as follows: qHTS assay to identify small molecule antagonists of the glucocorticoid receptor (GR) signaling pathway - cell viability counter screen (AID 720693). Note: nearly all actives have a fitted effect of over 55% in size. Note: potency is the fitted concentration of half-maximal effect.
The target of test [17] is Aromatase (Homo sapiens) (UniProt P11511). The test can be described thus: qHTS assay to identify aromatase inhibitors (AID 743083). For activity, negative = inhibition: series mostly up to about 70 µM. Note: nearly all actives have a fitted effect of over 55% in size. Note: potency is the fitted concentration of half-maximal effect.
Chain of Aromatase (Homo sapiens) (P11511 whole entry, looked up): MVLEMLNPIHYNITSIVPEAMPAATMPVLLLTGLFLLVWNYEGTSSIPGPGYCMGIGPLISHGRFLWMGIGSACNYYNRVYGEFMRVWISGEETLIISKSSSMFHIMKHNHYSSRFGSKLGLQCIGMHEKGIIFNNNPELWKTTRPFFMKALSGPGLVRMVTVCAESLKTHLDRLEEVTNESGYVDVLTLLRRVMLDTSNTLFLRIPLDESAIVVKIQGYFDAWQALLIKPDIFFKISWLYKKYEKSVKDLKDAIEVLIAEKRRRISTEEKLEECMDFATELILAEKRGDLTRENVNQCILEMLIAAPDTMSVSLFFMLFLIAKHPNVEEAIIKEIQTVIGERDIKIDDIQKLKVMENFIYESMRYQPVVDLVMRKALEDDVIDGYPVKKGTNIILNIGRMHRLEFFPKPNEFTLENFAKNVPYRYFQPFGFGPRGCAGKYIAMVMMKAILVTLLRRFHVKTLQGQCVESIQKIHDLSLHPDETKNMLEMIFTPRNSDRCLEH
A short description of test [18]: qHTS assay to identify aromatase inhibitors - cell viability counter screen (AID 743084).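 Note: cells stimulated with testosterone during compound exposure; nearly all actives have a fitted effect of over 55% in size.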 Note: potency is the fitted concentration of half-maximal effect.
The target of test [19] is Aryl hydrocarbon receptor (Homo sapiens) (UniProt P35869). The test can be described thus: qHTS assay to identify small molecule that activate the aryl hydrocarbon receptor (AhR) signaling pathway (AID 743085).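 Note: HG2L7.5c1 human HepG2 liver cells with stably integrated DRE-driven firefly reporter; series mostly up to about 70 µM; nearly all actives have a fitted effect of over 15% in size.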 In outline:
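24 h compound exposure, 37C, HepG2-derived HG2L7.5c1 cells with DRE-responsive luciferase. Readouts: fluorescence viability, then luminescence at room temperature after 30 min.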

The nature of test [20]: qHTS assay to identify small molecule antagonists of the thyroid receptor (TR) signaling pathway - cell viability counter screen (AID 743064). Note: nearly all actives have a fitted effect of over 50% in size. Note: potency is the fitted concentration of half-maximal effect. In outline:
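Compounds were tested on GH3.TRE-Luc cells in the presence of T3 at 1 nM final. Following 23.5 h at 37 °C, cell viability was quantified by CellTiter-Fluor.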
% is set by controls: 0 for no effect and ±100 for the full control effect.

Chain of Acetylcholinesterase (Homo sapiens) (P22303 whole entry, looked up): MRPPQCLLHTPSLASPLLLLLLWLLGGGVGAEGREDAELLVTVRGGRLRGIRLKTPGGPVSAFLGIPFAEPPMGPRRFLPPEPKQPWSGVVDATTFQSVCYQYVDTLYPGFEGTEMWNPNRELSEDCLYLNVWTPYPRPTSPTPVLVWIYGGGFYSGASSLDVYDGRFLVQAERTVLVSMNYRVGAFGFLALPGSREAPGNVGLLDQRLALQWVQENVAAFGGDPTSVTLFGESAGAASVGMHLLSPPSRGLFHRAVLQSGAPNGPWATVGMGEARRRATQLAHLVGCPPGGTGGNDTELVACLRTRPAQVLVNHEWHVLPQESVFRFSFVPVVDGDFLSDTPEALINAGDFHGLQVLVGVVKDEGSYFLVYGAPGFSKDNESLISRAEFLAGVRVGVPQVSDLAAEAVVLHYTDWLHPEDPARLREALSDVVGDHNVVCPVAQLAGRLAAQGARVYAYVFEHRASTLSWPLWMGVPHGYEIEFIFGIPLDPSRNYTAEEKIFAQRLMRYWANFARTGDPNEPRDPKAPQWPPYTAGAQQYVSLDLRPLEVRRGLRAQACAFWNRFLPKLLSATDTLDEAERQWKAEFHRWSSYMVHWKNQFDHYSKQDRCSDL
Chain of Aryl hydrocarbon receptor (Homo sapiens) (P35869 whole entry, looked up): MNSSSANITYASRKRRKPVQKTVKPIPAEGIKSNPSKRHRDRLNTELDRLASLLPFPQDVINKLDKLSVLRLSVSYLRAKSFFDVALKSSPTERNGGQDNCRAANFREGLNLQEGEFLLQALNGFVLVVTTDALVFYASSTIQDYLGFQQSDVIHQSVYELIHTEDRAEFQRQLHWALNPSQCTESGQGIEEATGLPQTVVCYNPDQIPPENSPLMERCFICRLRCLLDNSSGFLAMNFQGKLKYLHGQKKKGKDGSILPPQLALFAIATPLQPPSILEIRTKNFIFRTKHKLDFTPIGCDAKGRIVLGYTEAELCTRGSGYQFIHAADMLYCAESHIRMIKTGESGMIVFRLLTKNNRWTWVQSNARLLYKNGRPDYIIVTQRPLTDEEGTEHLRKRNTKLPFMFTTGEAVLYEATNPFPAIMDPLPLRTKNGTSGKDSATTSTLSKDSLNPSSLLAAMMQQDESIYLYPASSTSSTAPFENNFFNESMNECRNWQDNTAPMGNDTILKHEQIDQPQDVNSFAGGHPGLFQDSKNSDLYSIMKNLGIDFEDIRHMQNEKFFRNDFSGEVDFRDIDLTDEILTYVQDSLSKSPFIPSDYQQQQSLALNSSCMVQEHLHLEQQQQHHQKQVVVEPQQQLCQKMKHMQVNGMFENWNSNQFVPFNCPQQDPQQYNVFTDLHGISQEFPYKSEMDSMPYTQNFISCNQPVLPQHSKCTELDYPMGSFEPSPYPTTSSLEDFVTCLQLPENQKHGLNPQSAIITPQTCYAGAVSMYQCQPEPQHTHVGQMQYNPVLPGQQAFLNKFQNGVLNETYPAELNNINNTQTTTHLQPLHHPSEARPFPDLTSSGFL

Regarding `CCn1nc(C(=O)O)c(=O)c2cc3c(cc21)OCO3`, the Potency result in test [1], in test [2] and in test [3] was “inactive” in each case.
Regarding `C[C@]12CC[C@H]3[C@@H](CCC4=CC(=O)CC[C@@]43C)[C@@H]1CC[C@H]2O`, the Potency result in [4], in [5], in test [6], in [8], in test [9] and in test [10] was “inactive” in each case. Further, the Potency result in test [11], in [14], in test [15], in [16], in test [17] and in test [18] was “inactive” throughout. For the same compound, in test [19], the Potency result was “inactive”. In addition, the compound was classed as inactive in [7], in [12] and in test [13].
Take `CC1=NN(c2cc(Cl)c(S(=O)(=O)O)cc2Cl)C(=O)C1N=Nc1ccc(S(=O)(=O)O)cc1` (stereo not given): the Potency entry in test [1], in [2] and in test [3] was “inactive” in each case.
As for `COc1ccc(-c2nc3ccc(C4=NNC(=O)CC4C)cc3[nH]2)cc1` (stereo not given), the Potency entry in [1] and in [2] was “inactive” throughout.
With `COC(=O)[C@@H]1[C@H]2CC[C@@H](C[C@H]1OC(=O)c1ccccc1)N2C`, the Potency result in [4], in test [5], in test [6], in [9], in test [10] and in [11] was “inactive” throughout. Besides, the Potency result in test [14], in [15], in test [16], in test [20], in test [17] and in [18] was “inactive” each time. Also, in test [19], the Potency entry is “inactive”. Also, the compound was classed as inactive in test [7], in test [12] and in test [13].
Turning to `C[C@]12C[C@H]3S[C@H]3C[C@@H]1CC[C@@H]1[C@@H]2CC[C@]2(C)[C@@H](O)CC[C@@H]12`, the Potency result in test [4], in test [5], in test [6], in test [8], in [9] and in [10] was “inactive” in each case. The Potency entry in [11], in [14], in test [15], in test [16], in test [20] and in test [17] was “inactive” each time. For the same compound, the Potency result in test [18] and in [19] was “inactive” each time. For the same compound, the compound was classed as inactive in test [7], in test [12] and in test [13].
As to `CC1(C)[C@H](C=C(Cl)Cl)[C@H]1C(=O)OCc1c(F)c(F)cc(F)c1F`, the Potency entry in [4], in test [5], in test [6], in test [8], in test [9] and in test [10] was “inactive” each time. For the same compound, the Potency entry in test [11], in test [14], in [15], in test [16], in [17] and in [18] was “inactive” each time. Further, the Potency entry in test [19] was “inactive”. Moreover, the compound was classed as inactive in test [7], in test [12] and in test [13].
In the case of `CC(=O)O[C@H]1C[C@H](O[C@H]2[C@@H](O)C[C@H](O[C@H]3[C@@H](O)C[C@H](O[C@H]4CC[C@@]5(C)[C@H](CC[C@@H]6[C@@H]5C[C@@H](O)[C@]5(C)[C@@H](C7=CC(=O)OC7)CC[C@]65O)C4)O[C@@H]3C)O[C@@H]2C)O[C@H](C)[C@H]1O[C@@H]1O[C@H](CO)[C@@H](O)[C@H](O)[C@H]1O`, the Potency entry in test [4], in test [6], in test [8], in test [9], in test [10] and in test [11] was “inactive” in each case. Further, the Potency entry in test [14], in [15], in [20], in test [17] and in test [18] was “inactive” each time. Moreover, the values for the Potency in test [5] and in test [16] were 0.168 µM (active) and 0.674 µM (active), respectively. Moreover, the call in [7], in test [12] and in test [13] was inactive.
Take `NCCNCCNCCNCCN`: in test [1], the Potency is 79.3 µM (active) and the activity, negative = inhibition was 4.34% [at 10.5 µM]. Further, in [2], the Potency result was “inactive”. For the same compound, the activity change, negative = inhibition in test [3] is 0.135% [at 10.5 µM].
For `Oc1cccc[c]1[Hg][Cl]`, the Potency result in test [4], in [8], in test [9], in test [10], in test [11] and in test [14] was “inactive” in each case. For the same compound, the Potency entry in [15] and in test [19] was “inactive” each time. For the same compound, the Potency is 4.22 µM (active) in [5]; 13.3 µM (active) in test [6]; 5.35 µM (active) in [16]; 0.841 µM (active) in test [20]; 3.76 µM (active) in test [17]; 5.31 µM (active) in test [18]. Also, the outcome in test [7], in test [12] and in test [13] was inactive.
